Assay results reported in PubChem BioAssay AID1159580 (chemical genetic matrix, 2015).
Where “and” joins values, the source holds several entries; their conditions need not be identical. Equal values may be shown once. Among all 5,500 compounds or so, about 2,000 (36%) were called active. Inconclusive results (about 18%) are left out. No stated cut-off is given here; in the data, active means normalized growth mostly below about 0.91 (no sharp cut-off); inconclusive means no clear call, values can overlap the other calls; inactive means mostly above about 0.92. The list shows a part of the results.

Assay: chemical genetic growth profiling, strain panel (AID 1159580);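 further: tested at 20 µM; growth read once vehicle control cultures reached saturation at 30 °C; 1 = growth at the plate median or of vehicle wells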
Conditions: S. cerevisiae deletion strains, growth OD

Measured: normalized growth

NC(=O)c1ccc[n+]([C@@H]2O[C@H](COP(=O)([O-])OP(=O)(O)OC[C@H]3O[C@@H](n4cnc5c(N)ncnc54)[C@H](O)[C@@H]3O)[C@@H](O)[C@H]2O)c1
inactive: locus YAL013W, strain DEP1, stronger effect = lower value 0.974 | locus YAL021C, strain ccr4, stronger effect = lower value 1.05 | locus YAL026C, strain drs2, stronger effect = lower value 1.04 | locus YAL030W, strain snc1, stronger effect = lower value 1.02 | locus YBL061C, strain skt5, stronger effect = lower value 1.03 | locus YBR009C, strain hhf1, stronger effect = lower value 1.05 | locus YBR021W, strain FUR4, stronger effect = lower value 0.996 | locus YBR023C, strain chs3, stronger effect = lower value 1.03 | locus YBR171W, strain sec66, stronger effect = lower value 1.06 | locus YBR229C, strain ROT2, stronger effect = lower value 0.949 | locus YBR231C, strain swc5, stronger effect = lower value 1.03 | locus YBR279W, strain paf1, stronger effect = lower value 1.02 | locus YCL011C, strain gbp2, stronger effect = lower value 1.04 | locus YCL016C, strain dcc1, stronger effect = lower value 1.04 | locus YCL029C, strain bik1, stronger effect = lower value 0.99 | locus YCL061C, strain MRC1, stronger effect = lower value 1.03 | locus YCL069W, strain vba3, stronger effect = lower value 1.03 | locus YCR088W, strain abp1, stronger effect = lower value 1.03 | locus YDL005C, strain med2, stronger effect = lower value 1.02 | locus YDL035C, strain GPR1, stronger effect = lower value 0.986 | locus YDL040C, strain nat1, stronger effect = lower value 1.03 | locus YDL074C, strain BRE1, stronger effect = lower value 1.03 | locus YDL101C, strain DUN1, stronger effect = lower value 0.987 | locus YDL134C, strain PPH21, stronger effect = lower value 0.978 | locus YDL185W, strain tfp1, stronger effect = lower value 0.994 | locus YDL192W, strain arf1, stronger effect = lower value 0.99 | locus YDR001C, strain nth1, stronger effect = lower value 1.02 | locus YDR069C, strain doa4, stronger effect = lower value 1.02 | locus YDR101C, strain arx1, stronger effect = lower value 1.01 | locus YDR137W, strain rgp1, stronger effect = lower value 1.07 | locus YDR150W, strain NUM1, stronger effect = lower value 0.965 | locus YDR159W, strain sac3, stronger effect = lower value 0.949 | locus YDR162C, strain NBP2, stronger effect = lower value 0.973 | locus YDR195W, strain ref2 1.08 | locus YDR297W, strain sur2, stronger effect = lower value 1.04 | locus YDR318W, strain mcm21, stronger effect = lower value 1.02 | locus YDR334W, strain swr1, stronger effect = lower value 1.02 | locus YDR335W, strain msn5, stronger effect = lower value 1.05 | locus YDR388W, stronger effect = lower value 0.99 | locus YDR392W, strain spt3, stronger effect = lower value 1.08 | locus YDR502C, strain sam2, stronger effect = lower value 0.992 | locus YEL003W, strain gim4, stronger effect = lower value 1.02 | locus YEL037C, strain rad23, stronger effect = lower value 1.03 | locus YEL061C, strain CIN8 (second series), stronger effect = lower value 1.02 | locus YEL061C, strain CIN8, stronger effect = lower value 0.981 | locus YER015W, strain faa2, stronger effect = lower value 1.04 | locus YER016W, strain bim1, stronger effect = lower value 1.04 | locus YER110C, stronger effect = lower value 0.973 | locus YER111C, strain swi4, stronger effect = lower value 1.03 | locus YER155C, strain BEM2 (second series), stronger effect = lower value 1.06 | locus YER155C, strain BEM2, stronger effect = lower value 0.99 | locus YER167W, strain BCK2, stronger effect = lower value 0.987 | locus YFR010W, strain ubp6, stronger effect = lower value 1.05 | locus YGL078C, strain dbp3, stronger effect = lower value 0.998 | locus YGL086W, strain mad1, stronger effect = lower value 0.992 | locus YGL167C, strain pmr1, stronger effect = lower value 1.04 | locus YGL173C, strain kem1, stronger effect = lower value 1.04 | locus YGL227W, strain vid30, stronger effect = lower value 1.03 | locus YGL240W, strain doc1, stronger effect = lower value 1.02 | locus YGL248W, strain PDE1, stronger effect = lower value 0.977 | locus YGL253W, strain hxk2, stronger effect = lower value 1.04 | locus YGR078C, strain PAC10, stronger effect = lower value 1.02 | locus YGR135W, strain pre9, stronger effect = lower value 1 | locus YGR229C, strain SMI1, stronger effect = lower value 1.02 | locus YGR252W, strain gcn5, stronger effect = lower value 0.913 | locus YHR013C, strain ard1, stronger effect = lower value 1.08 | locus YHR027C, strain rpn1, stronger effect = lower value 1.03 | locus YHR030C, strain SLT2, stronger effect = lower value 0.981 and 0.987 | locus YHR079C, strain IRE1 (second series), stronger effect = lower value 1 | locus YHR079C, strain IRE1, stronger effect = lower value 0.962 | locus YHR094C, strain hxt1, stronger effect = lower value 0.993 | locus YHR129C, strain ARP1, stronger effect = lower value 0.996 | locus YHR142W, strain chs7, stronger effect = lower value 1.09 | locus YHR200W, strain rpn10, stronger effect = lower value 0.994 | locus YIL066C, strain RNR3, stronger effect = lower value 0.982 | locus YIL073C, strain SPO22, stronger effect = lower value 0.985 | locus YIL125W, strain kgd1, stronger effect = lower value 0.986 | locus YIR030C, strain dcg1, stronger effect = lower value 0.988 | locus YJL092W, strain hpr5, stronger effect = lower value 1.02 | locus YJL095W, strain BCK1 (second series), stronger effect = lower value 1.02 | locus YJL095W, strain BCK1, stronger effect = lower value 1.03 and 0.983 | locus YJL115W, strain asf1, stronger effect = lower value 1.03 | locus YJL129C, strain trk1, stronger effect = lower value 1.06 | locus YJL134W, strain LCB3, stronger effect = lower value 0.977 | locus YJL154C, strain vps35, stronger effect = lower value 1.02 | locus YJL164C, strain tpk1, stronger effect = lower value 1.05 | locus YJL166W, strain qcr8, stronger effect = lower value 1.03 | locus YJL168C, strain set2, stronger effect = lower value 0.995 | locus YJL187C, strain SWE1 (second series), stronger effect = lower value 0.987 | locus YJR043C, strain POL32, stronger effect = lower value 1.02 | locus YJR066W, strain TOR1, stronger effect = lower value 0.943
